Assay results as given in PubChem BioAssay (NCI).
About 83,000 compounds went through this panel and 20% of them were active in at least one assay; those are over-represented in the sample as a whole.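 Single-concentration screen, 48 h exposure, 96-well plates. Endpoint: percent growth. Below 10 = active.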 Values without a mark were called inactive. Activity calls are given as the source filed them.

test system: HL-60(TB) leukemia; test: NCI-60 one-dose screen, 48 h (100 = growth as untreated, 0 = no growth, -100 = all killed); settings: 10 µM unless noted

Row | SMILES | growth
1 | O=C(CC(O)c1ccncc1)c1ccccc1 (stereo not drawn) | 100%
2 | CN(C)c1ccc2c(c1)OC(N)=C(C#N)C2c1ccc2c(c1)CCCN2C (stereo not drawn) | 5.46% (active)
3 | Cc1ccc(N(CC(=O)Nc2ccc(S(=O)(=O)N3CCC(N4CCCC4)CC3)cc2)S(=O)(=O)c2ccc(Cl)cc2)cc1 | -51.5% (active)
4 | CCCCCN1C(=O)CCC1=O | 88.1%
5 | Cc1cc(=O)[nH]c(=O)n1Cc1cn(-c2c3ccccc3nc3ccccc23)nn1 | 16.3%
6 | COc1ccc(/C=C2\CN(Cc3cn(CCCNc4ccnc5cc(Cl)ccc45)nn3)C/C(=C\c3ccc(OC)cc3)C2=O)cc1 | 53.1%
7 | COC(=O)CCC1=C(C)/C(=C/c2[nH]c(-c3ccc[nH]3)cc2OC)N=C1C | -23.3% (active)
8 | CCn1c(Cc2ccccc2Nc2c(Cl)cccc2Cl)nnc1SCC(=O)NN1C(=O)/C(=C/c2cccc(OC)c2OC)SC1=S | 97.5%
9 | O=S(=O)(NCCNc1nccc(-c2c(-c3cccc(O)c3)nc3occn23)n1)c1ccc(Cl)cc1 | 76.4%
10 | CCN1CCN(Cc2ccc(NC(=O)c3nc4ccc5[nH]ncc5c4c4c3CCCC4)cc2C(F)(F)F)CC1 | -59% (active)
11 | Nn1c(SCC(=O)Nc2cc(Cl)c(Cl)cc2Cl)nnc1-c1cc(F)c(Cl)cc1Cl | 92%
12 | COc1cc2cc(OC(C)=O)c3cc4c(cc3c2c(OC)c1OC)OCO4 | 96.6%
13 | CCOc1cc(\C=N/N=C(N)/C(N)=N\N=C/c2ccc(O)c(OCC)c2)ccc1O | 121%
